Experimental data as given in PubChem BioAssay (NCI).
Several values for one entry are separate records, joined by “and”; a condition that tells them apart may be missing. Equal values may be shown once. The panel holds about 79,000 compounds, 15% with a hit somewhere; the sample as a whole holds those more often. A number with no mark means an inactive call. Activity calls are given as the source filed them. No stated cut-off is given here; in the data, active means growth inhibition above about 70%; inactive means the rest.

What was measured:
[1] = NCI Yeast Anticancer Drug Screen. Data for the rad50 strain (AID 155);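 further: 0% = growth of vehicle-only cultures of the same strain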; conditions: S. cerevisiae rad50 strain growth inhibition; at 50.0 µM; stronger effect = higher value
How it was run: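 Yeast carrying a defined DNA repair defect were exposed to test compounds, and growth was compared with vehicle-treated controls to give percent inhibition.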

[2] = NCI Yeast Anticancer Drug Screen. Data for the mec2-1 strain (AID 157); conditions: S. cerevisiae mec2-1 strain, at 50.0 µM, stronger effect = higher value
How it was run: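 Cells of the genetically defined mec2-1 yeast strain are incubated with test compound. Inhibition of growth is calculated against vehicle-treated controls.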

[3] = NCI Yeast Anticancer Drug Screen. Data for the sgs1 mgt1 strain (AID 161);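 further: 0% = growth of cultures given vehicle only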; conditions: S. cerevisiae sgs1 mgt1 strain, at 50.0 µM, stronger effect = higher value
How it was run: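 Read-out: growth inhibition vs vehicle controls. Cells: mutant yeast strain deficient in DNA damage repair.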

[4] = NCI Yeast Anticancer Drug Screen. Data for the cln2 rad14 strain (AID 165);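 further: 0% = growth equal to vehicle treated cultures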; conditions: S. cerevisiae cln2 rad14 strain, at 50.0 µM, stronger effect = higher value
How it was run: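 The screen exposed genetically defined yeast (cln2 rad14) to test compounds and scored growth inhibition relative to vehicle-treated controls.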

[5] = NCI Yeast Anticancer Drug Screen. Data for the bub3 strain (AID 167); conditions: S. cerevisiae bub3 mutant strain, at 50.0 µM, stronger effect = higher value
How it was run: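 Compounds were applied to a genetically altered yeast strain carrying a cell-cycle control defect. Growth inhibition was scored against vehicle-treated controls.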

[6] = NCI Yeast Anticancer Drug Screen. Data for the mlh1 rad18 strain (AID 175); conditions: S. cerevisiae mlh1 rad18 strain growth inhibition; at 50.0 µM; stronger effect = higher value
How it was run: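 Compound-treated yeast growth, normalised to vehicle controls. Strain bears defined DNA repair mutations.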

SMILES	growth inhibition [1]	growth inhibition [2]	growth inhibition [3]	growth inhibition [4]	growth inhibition [5]	growth inhibition [6]
CN1CCC23c4c5cc(-c6cc7c8c(c6O)OC6C(O)C=CC9C(C7)N(C)CCC896)c(O)c4OC2C(O)C=CC3C1C5 (stereo not drawn)	-5.2% and 0.8%	-10.7% and -11.2%	1.9% and 2.85%	-13.2% and 4.85%	-4.45% and 7.4%	-4.8% and 1.75%
CN(C)CCNC(=O)c1c([N+](=O)[O-])ccc(N(CCCl)CCCl)c1[N+](=O)[O-]	12.7%	-11.4%	-9.9%	-27.7%	13.2%	-2.65%
N.N.N.N.N#N.N#N.[Cl-].[Os+6]	-25.4%	-24.1%	-34.6%	-7.95%	-35.4%	-39%
N#Cc1ccc(CCl)cc1	39.1%	7.55%	7.45%	-6.05%	2.95%	41.7%
CNC(=O)Oc1ccc(C=Nc2cccc([N+](=O)[O-])c2)cc1	2.9%	37.4%	14.7%	0.65%	34.9%	32.5%
CC[P+](C#Cc1ccccc1)(c1ccccc1)c1ccccc1	85.8% (active)	88.9% (active)	89% (active)	87.2% (active)	87.4% (active)	87.5% (active)
COC(=O)C1C(=O)CC2N(C)C1C(C)(C)C2(C)C (stereo not drawn)	47.9%	21.4%	60.6%	4.8%	38.4%	56.1%
[C-]#[O+].[C-]#[O+].[C-]#[O+].[C-]#[O+].[C-]#[O+].[C-]#[O+].[C-]#[O+].[C-]#[O+].[C-]#[O+].[C-]#[O+].[Mn].[Mn]	-21.1%	-12.6%	-15.2%	-71.6%	4.45%	-25.9%
Cc1ccccc1-n1c(CCl)nc2ccc(Br)cc2c1=O	18.4%	2.6%	12.6%	6.05%	1.35%	27.1%
O=[As](O)(O)c1ccc(F)cc1	3.45%	9.8%	-4.35%	14.6%	9.3%	2.95%
C[N+](C)(C)CC1CCCCC1=O (stereo not drawn)	24.1%	11.6%	17.9%	21.8%	11.7%	44.5%
CCOC(=O)NP(=O)(Nc1ccccc1)Nc1ccccc1	21.2%	-8.05%	-3.5%	5.7%	-5.1%	-5%
CCCCCCOC(=O)C(N)Cc1ccc(OC)c(N(CCCl)CCCl)c1 (stereo not drawn)	6.5%	3.65%	-3.55%	5.7%	-1.6%	-2.7%
O=C(Nc1ccccc1)C(Cl)(Cl)Cl	-10.1%	-25.8%	11.1%	-10.2%	-9.8%	19.8%
Oc1ccc(C=NCC2CCCC[N-]2)c(O)c1.Oc1ccc(C=NCC2CCCC[N-]2)c(O)c1.[Ni+2] (stereo not drawn)	7.3%	8%	6.55%	5.15%	11.2%	-8.4%
CN(C)CCc1ccc(Cl)cc1Cl	11.1%	14.3%	-2.5%	6.6%	3.75%	22.4%
Cc1cc(S(=O)(=O)[O-])ccc1-n1nc(C)[c-](N=Nc2cc(S(=O)(=O)[O-])ccc2C(=O)[O-])c1=O.[Cr+3].[Na+].[OH-] (stereo not drawn)	-19.4%	-30.5%	-11.6%	-35.4%	-16.3%	-17.1%
Cc1csc(CP(=O)(OC(C)C)OC(C)C)n1	-22.6%	-47%	-21.6%	-13.2%	3.35%	-5.8%
CC1(Cl)CC2C(CC1Sc1nnnn1-c1ccccc1)C2(C)C (stereo not drawn)	-7.45%	-35.2%	-7.2%	-20.6%	-18.4%	-7.2%

SMILES	growth inhibition [1]	growth inhibition [2]	growth inhibition [3]	growth inhibition [4]	growth inhibition [5]	growth inhibition [6]
O=C(Cl)OCCOCCOC(=O)Cl	-4.35%	-6.1%	6.95%	-28.1%	-3.15%	-4.4%
Nc1ccc(C(=O)O)c(C(=O)O)c1	-10.5%	-6.8%	1.35%	-32%	-13.9%	-7.05%
COc1ccc(/C=C/C(=O)c2c(-c3ccccc3)nn(C)c(=O)c2N2CC2C)cc1 (stereo not drawn)	-11.6%	19.9%	-10.4%	-7.2%	-4.8%	-13.4%
CC(=O)OC1CCC2(C)C3CCC4(C)C(Oc5ccccc5)CCC4C3CC(Br)C2(O)C1 (stereo not drawn)	-48%	-29.9%	-35.9%	2.75%	-31.6%	-43%
CCCCCCCCCCCCCCC(O)C1CCC(C(O)CCC(O)CCCCCC(O)CC2=CC(C)OC2=O)O1 (stereo not drawn)	-37.2%	-33.1%	-17.6%	39.8%	-25.4%	2.7%
COC(=O)C(C)N(CCCl)P(=O)(N1CC1)N1CC1 (stereo not drawn)	5.4%	8.2%	11.4%	9.1%	4.35%	1.85%
CN(CC(N)=O)C(=O)N(CCCl)N=O	7.8%	1.6%	-11.5%	-18.7%	1.55%	-41.5%
COc1cc(C(=O)O)cc(OC)c1OC	-19.9%	-19.6%	-23.1%	-26.8%	2.05%	-9.95%
Cc1cc(N(CCCl)CCCl)ccc1C=Nc1ccccc1F	8.3%	-5.4%	3.6%	-40.4%	6.85%	0.5%
COc1ccc2nc3ccccc3c(NCCCCCCN(CCCl)CCCl)c2c1	88.2% (active)	79.1% (active)	80.8% (active)	86.3% (active)	48.4%	82.9% (active)
ClCc1ccco1	0.35%	2.4%	10.6%	-11.4%	23.6%	36.2%
C[C@]12Cc3cnc(-c4ccccc4)nc3C[C@@H]1CC[C@@H]1[C@@H]2CC[C@@]2(C)[C@H]1CC[C@]2(C)O	23.6%	25.1%	13.1%	9.55%	39.5%	20.1%
CCCC(C)COC(=O)Cc1ccccc1 (stereo not drawn)	18.3%	18.2%	9.55%	-27.9%	4.3%	15.2%
CCCCNCCc1cccnc1	33.5%	13.8%	20.8%	23.7%	0.8%	15.9%
CCOP(=S)(OCC)OP(=O)(CC)CC	3.1%	-10.1%	-1.7%	4.4%	9.2%	-2.55%
CCOc1ccc([N+](=O)[O-])cc1CNCCBr	3.3%	-1.3%	-0.45%	-22.1%	-3.1%	12.2%
CC12CCC(OC3OC(CO)C(OC4OC(CO)C(O)C(O)C4O)C(O)C3O)CC1CCC1C2CCC2(C)C(C3=CC(=O)OC3)CCC12O (stereo not drawn)	15.8%	-3.95%	-14.2%	-7.95%	13.6%	6.85%
O=C(O)C(=O)C(Cl)Br (stereo not drawn)	4.95%	-8.75%	-2.5%	-18%	2.35%	0.65%
c1ccc(C(NC2=NCCO2)c2ccccc2)cc1	-19%	-33%	-60.8%	-21.5%	-17.2%	-45.8%
